Our source for the parasite growth, % of DMSO control values is PubChem BioAssay (NCATS).

The experiment in a line: qHTS profiling of the MIPE4 collection as inhibitors of Plasmodium falciparum (3D7) proliferation (AID 743344).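 Note: scaled between DMSO vehicle wells and 0.29 µM artemisinin as full inhibition.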 As to conditions: P. falciparum 3D7 in erythrocytes, SYBR Green DNA fluorescence, 72 h; at 28.5 µM unless noted. A digest of the protocol:
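Erythrocytes infected with P. falciparum (0.3% parasitemia, 2.5% hematocrit) incubated with compounds 72 h at 37 C, 5% CO2. Lysis with saponin/Triton buffer containing SYBR Green I, overnight at room temperature in the dark; DNA fluorescence (485/535 nm) normalised to 0.29 uM artemisinin and DMSO.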
(In qHTS, concentration-response curves come from the screen itself.)
`Cc1ccc2nc(NCCN)c3ncc(C)n3c2c1`: the parasite growth, % of DMSO control was 63.3%.
Consider `COc1cc(OC)cc(-c2ccc3ncc4ccc(=O)n(-c5ccc(N6CCNCC6)c(C(F)(F)F)c5)c4c3c2)c1`, for which the parasite growth, % of DMSO control was determined as 5.19%.
The result for `CCN(CC)CCNC(=O)c1c(C)[nH]c(C=C2C(=O)Nc3ccc(F)cc32)c1C` reads 4.82% [at 57.5 µM]; that for `Cc1cn([C@@H]2O[C@H](CO)[C@@H](O)[C@H]2F)c(=O)[nH]c1=O`, 100%; that for `Cn1cc(-c2cnn3c(N)c(Br)c([C@H]4CCCNC4)nc23)cn1`, 7.85%.
The result for `O=C(c1ccc(F)cc1)N1CCC[C@H](c2nc(-c3ccc(F)cc3)no2)C1` reads 74.1%; that for `CC(C)NC[C@@H](C(=O)N1CCN(c2ncnc3c2[C@H](C)C[C@H]3O)CC1)c1ccc(Cl)cc1`, 5.13%; that for `O=C1NC(=O)C(=Cc2ccc3nccc(-c4ccncc4)c3c2)S1`, 6.28%.
Compound `CC(=O)O[C@]1(C(C)=O)CC[C@H]2[C@@H]3C=C(C)C4=CC(=O)CC[C@]4(C)[C@@H]3CC[C@@]21C` had a parasite growth, % of DMSO control of 23.2%.
The result for `Nc1nc(=O)n([C@H]2C[C@H](O)[C@@H](CO)O2)cc1F` reads 99.5%; that for `CC(=O)OCC(=O)[C@@]12N=C(C)O[C@H]1C[C@H]1[C@@H]3CCC4=CC(=O)C=C[C@]4(C)[C@@H]3[C@@H](O)C[C@@]12C`, 89.5%; that for `O=c1[nH]c(=O)n([C@H]2C[C@@H](O)[C@@H](CO)O2)cc1F`, 183%.
The compound `C=C(C)[C@@H]1CC[C@]2(C)CC[C@]3(C)[C@H](CC[C@@H]4[C@@]5(C)CC[C@H](O)C(C)(C)[C@H]5CC[C@]43C)[C@@H]12` displayed a parasite growth, % of DMSO control of 44.1%.
Compound `CC(C)(C)[C@H](NC(=O)c1ccc(N)c(Cl)c1)C(=O)N1CCC[C@@H]1C(=O)N[C@H](C#N)CC(=O)O` displayed a parasite growth, % of DMSO control of 160% [at 3.19 µM].
As for `CCn1c(=O)c2c(nc(C=Cc3ccc(OC)c(OC)c3)n2C)n(CC)c1=O`, the parasite growth, % of DMSO control is 37.9%.
The compound `CCCCCN=C(N)NN=Cc1c[nH]c2ccc(OC)cc12` returned a parasite growth, % of DMSO control of 7.63%.
The same measure for `Cc1[nH]c(C=C2C(=O)Nc3ccccc32)c(C)c1CCC(=O)O`: 7.83%; for `COc1cc([C@@H]2c3cc4c(cc3[C@@H](O[C@@H]3O[C@@H]5CO[C@@H](c6cccs6)O[C@@H]5[C@H](O)[C@@H]3O)[C@H]3COC(=O)[C@H]23)OCO4)cc(OC)c1O`: 5.39%; for `C[C@H]1COc2c(N3CCN(C)CC3)c(F)cc3c(=O)c(C(=O)O)cn1c23`: 49.9%.
For the compound `COc1cc(O)c2c(c1)C1OC1C[C@H](O)[C@H](O)C(=O)C=CC[C@H](C)OC2=O` (some centres not stated), the parasite growth, % of DMSO control was 5.71%.
Take `Cn1cc(C2=C(c3c4n(c5ccccc35)CCC(CN)C4)C(=O)NC2=O)c2ccccc21` (configuration not stated): the parasite growth, % of DMSO control is 3.66%.
In the case of `FC(F)c1nc2ccccc2n1-c1nc(N2CCOCC2)nc(N2CCOCC2)n1`, the parasite growth, % of DMSO control amounted to 4.72%.
`O=C(O)C=Cc1ccc(Cn2ccnc2)cc1` gave a parasite growth, % of DMSO control of 90.5%.
Regarding `CN[C@@H]1C[C@H]2O[C@@](C)([C@H]1OC)n1c3ccccc3c3c4c(c5c6ccccc6n2c5c31)C(=O)N[C@H]4O`, the parasite growth, % of DMSO control came to 5.29%.
Compound `C[C@@H]1CC[C@@]2(OC1)OC1CC3C4CC=C5CC(O)CCC5(C)C4CCC3(C)C1[C@@H]2C` (some centres not stated) had a parasite growth, % of DMSO control of 94.4%.
The same measure for `O=C(O)C[C@H](O)C[C@H](O)C=Cc1c(C2CC2)nc2ccccc2c1-c1ccc(F)cc1`: 94%.
The result for `CC[C@H]1OC(=O)[C@H](C)[C@@H](O[C@H]2C[C@@](C)(OC)[C@@H](O)[C@H](C)O2)[C@H](C)[C@@H](O[C@@H]2O[C@H](C)C[C@H](N(C)C)[C@@H]2O)[C@](C)(OC)C[C@@H](C)C(=O)[C@H](C)[C@@H](O)[C@]1(C)O` reads 46.8%; that for `C#C[C@]1(O)CC[C@@H]2[C@@H]3CCC4=CC(=O)CC[C@@H]4[C@H]3CC[C@@]21CC`, 28%.
For `CCNC(=O)Nc1ccc(-c2nc3c(c(N4CCOC[C@H]4C)n2)CCN(C2COC2)C3)cc1`, the parasite growth, % of DMSO control is 24.6%.
The same measure for `COC1=C(OC)C(=O)C(CC=C(C)CCC=C(C)CCC=C(C)CCC=C(C)CCC=C(C)CCC=C(C)CCC=C(C)CCC=C(C)CCC=C(C)CCC=C(C)C)=C(C)C1=O`: 94.3%.
As to `O=C(Nc1ccc(Oc2ccnc3[nH]ccc23)c(F)c1)c1cccn(-c2ccc(F)cc2)c1=O`, the parasite growth, % of DMSO control amounted to 35.8%.
The compound `CC(=O)OC[C@@H]1O[C@@H](n2ccc(=O)[nH]c2=O)[C@H](OC(C)=O)[C@H]1OC(C)=O` gave a parasite growth, % of DMSO control of 158%.
Take `O=C(CN1C(=O)C2(CCCC2)NC[C@H]1c1cc(F)cc(F)c1)Nc1ccc2c(c1)C[C@@]1(C2)C(=O)Nc2ncccc21`: the parasite growth, % of DMSO control is 26%.
The result for `c1cc(N[C@@H]2CCNC2)nc(-c2cnc3ccc(-c4cn[nH]c4)cn23)c1` reads 5.24%.
For `CCN1CCN(C(=O)N[C@H](C(=O)N[C@@H]2C(=O)N3C(C(=O)O)=C(CSc4nnnn4C)CS[C@@H]23)c2ccc(O)cc2)C(=O)C1=O`, the parasite growth, % of DMSO control amounted to 91.3% [at 9.64 µM].
`COc1cc(OC)c(C=CS(=O)(=O)Cc2ccc(OC)c(NCC(=O)O)c2)c(OC)c1` returned a parasite growth, % of DMSO control of 88.3%.
The compound `C[C@H]1C[C@H]2[C@@H]3CCC4=CC(=O)C=C[C@]4(C)[C@@H]3C(=O)C[C@]2(C)[C@@]1(O)C(=O)CO` yielded a parasite growth, % of DMSO control of 63%.
